We go through 26 compounds from PubChem BioAssay (NCATS).

Each structure is given as a SMILES string. Several values for one entry are separate records, joined by “and”; a condition that tells them apart may be missing. Equal values may be shown once. Results filed as inconclusive are left out. More than one record can exist for a structure, and the calls need not agree. Activity calls are given as the source filed them. The call rests on the fitted dose curve; in most records, active means well fitted curve in the direction sought with a large enough effect; inconclusive means small, poorly fitted or top-dose-only effect, or another doubt; inactive means no such curve, though single readings can be large; an effect the other way counts as inactive or inconclusive.

Assay [1] is described as follows: Identifying Small Molecule Inhibitors of Pancreatic Cancer Stem Cells (Panc1, Adherent) (AID 1259362). Further: potency means the concentration at half of the fitted maximal effect. The following applies: Potency: viability. Summed up: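 Spheroids grown 14 days in stem cell media on hydrogel-coated nonadherent plates; 2D lines seeded directly. Compounds added after 4 h attachment, 48 h at 37C, 5% CO2; CellTiter-Glo luminescence normalized to DMSO (no inhibition) and no-cell wells (full inhibition).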

Assay [2] in a line: P-glycoprotein substrates identified in KB-3-1 adenocarcinoma cell line, qHTS therapeutic library screen (AID 1346986). Further: nearly all actives have a fitted effect of over 60% in size.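 Further: potency means the concentration at half of the fitted maximal effect; potency is for cytotoxicity meaning loss of cell viability.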 Summed up:
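KB-3-1 parental and colchicine-selected P-gp-overexpressing KB-8-5-11 cells (colchicine omitted during assay), 500 cells/well, dosed in dose-response for 72 h at 37 °C; CellTiter-Glo luminescence. Cytotoxic: curve class -1.1 to -2.4, max response >50%, AC50 < 10 uM.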

Assay [3] in a line: P-glycoprotein substrates identified in KB-8-5-11 adenocarcinoma cell line, qHTS therapeutic library screen (AID 1346987). Further: nearly all actives have a fitted effect of over 65% in size. Further: potency means the concentration at half of the fitted maximal effect. An outline of the steps: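 KB-8-5-11, a colchicine-selected P-gp-overexpressing KB-3-1 subline, was grown without colchicine for the assay. Cells were seeded at 500 cells/well, dosed in concentration-response and incubated 72 h at 37 degree C, 5% CO2. Viability was read by CellTiter-Glo luminescence.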

Assay [4] is described as follows: Identifying Small Molecule Inhibitors of Pancreatic Cancer Stem Cells (A278, Adherent) (AID 1259361).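 Further: viability read after 48 h compound exposure; nearly all actives have a fitted effect of over 35% in size.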 Summed up: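 Endpoint: ATP-based luminescence, 48 h drug exposure. Bortezomib at 9.2 uM final as full-kill control; DMSO vehicle as negative control; activity normalized between vehicle and cell-free wells.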
A short description of assay [5]: NS1 protein of Zika virus - qHTS assay to identify small molecule inhibitors in human HEK 293 cells (AID 1347053). Further: nearly all actives have a fitted effect of over 55% in size. Further: potency means the concentration at half of the fitted maximal effect. An outline of the steps: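 Following 20 h seeding, HEK 293 cells took compound, then 1 h later ZIKV MR766 (MOI = 0.5). Incubation ran 24 h at 37 C before TR-FRET detection of NS1; a drop in signal indicates inhibition.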

Take `COC(=O)Nc1ccc(-c2nc(N3CCOCC3)c3cnn(C4CCN(C(=O)OC)CC4)c3n2)cc1`: in assay [1], the Potency result was “inactive”. Also, the Potency was 1.64 µM (active) in assay [2]; 469 nM (active) and 1.46 µM (active) in assay [3].
Turning to `COc1ccc(Cn2ccc3ccc(C(=O)NO)cc32)cc1`, the Potency result in assay [2] is “inactive”.
For `CN1C(=O)C(Cc2c[nH]c3ccccc23)NC1=S` (stereo not given), the IC50 (viability decrease) result in assay [4] was “inactive”. For the same compound, the Potency entry in assay [2], in assay [3] and in assay [5] was “inactive” throughout.
On to `COc1ccc2c(c1)CC[C@H]1[C@@H]2CC[C@]2(C)[C@@H](NCCCCCCN3C(=O)C=CC3=O)CC[C@H]12`, for which, in assay [4], the IC50 (viability decrease) is 20.9 µM (active). Moreover, the Potency result in assay [1], in assay [3] and in assay [5] was “inactive” in each case.
Turning to `Cn1cc(-c2ccc3nnc(Sc4ccc5ncccc5c4)n3n2)cn1`, in assay [4], the IC50 (viability decrease) result is “inactive”. Moreover, the Potency entry in assay [1], in assay [3] and in assay [5] was “inactive” each time.
For `Cc1cccc(Nc2nc(N[C@@H]3CCCC[C@H]3N)ncc2C(N)=O)c1`, the results for the Potency in assay [1] and in assay [5] were 26.4 µM (active) and 23.5 µM (active), respectively.
Turning to `COc1cc2nccc(Oc3ccc(NC(=O)Nc4ccc(F)cc4F)c(F)c3)c2cc1OC`, the Potency in assay [2] and in assay [3] was 7.31 µM (active) each time.
Turning to `Cc1ccc(C(=O)N(CCCN)[C@@H](c2nc3cc(Cl)ccc3c(=O)n2Cc2ccccc2)C(C)C)cc1`, the IC50 (viability decrease) in assay [4] was 0.0047 µM (active). In assay [3], the Potency is 0.118 µM (active). The Potency entry in assay [5] was “inactive”.
For `Cc1ccc(NC(=O)c2ccc(CN3CCN(C)CC3)cc2)cc1Nc1nc(-c2cccnc2)cs1`, the Potency entry in assay [2] was “inactive”.
As to `CCCCOCCOc1nc(-c2ccc(C(=O)O)c(F)c2)sc1C`, the IC50 (viability decrease) result in assay [4] was “inactive”. For the same compound, the Potency result in assay [3] and in assay [5] was “inactive” in each case.
Regarding `NC(=O)c1ccc(N(C(N)=O)c2c(F)cccc2F)nc1-c1ccc(F)cc1F`, the IC50 (viability decrease) entry in assay [4] was “inactive”. The Potency result in assay [3] and in assay [5] was “inactive” throughout.
Consider `CC(=O)NCCC(=O)N[C@@H](CCC(N)=O)C(=O)N[C@@H](CO)C(=O)N[C@@H](CCC(N)=O)C(=O)N[C@@H](CCC(N)=O)C(=O)N[C@H](C(=O)N[C@@H](Cc1ccccc1)C(=O)N[C@]1(C)CCCCCCC=CCCC[C@@](C)(C(=O)N[C@@H](CCC(N)=O)C(=O)N[C@@H](CC(N)=O)C(N)=O)NC(=O)[C@H](CC(C)C)NC(=O)[C@H](CC(C)C)NC(=O)[C@@H](CCCNC(=N)N)NC(=O)[C@H](Cc2c[nH]c3ccccc23)NC(=O)[C@H](CC(C)C)NC(=O)[C@H](CC(N)=O)NC1=O)[C@H](C)O`, for which the Potency entry in assay [1] and in assay [3] was “inactive” in each case.
With `CNC(=O)c1cc(Oc2ccc(NC(=O)Nc3ccc(Cl)c(C(F)(F)F)c3)c(F)c2)ccn1`, the IC50 (viability decrease) in assay [4] was 16.6 µM (active). Also, the Potency is 20.9 µM (active) in assay [1]; 18.4 µM (active) in assay [2]; “inactive and 16.4 µM (active)” in assay [3].
Regarding `COc1cccc(OC)c1-c1cc(C(=O)NC2(C(=O)O)C3CC4CC(C3)CC2C4)nn1-c1ccnc2cc(Cl)ccc12` (stereo not given), the IC50 (viability decrease) in assay [4] was 20.9 µM (active). In addition, the Potency entry in assay [1], in assay [3] and in assay [5] was “inactive” in each case.
For `CC(C)(C)c1[nH]cnc1C=c1[nH]c(=O)c(=Cc2ccccc2)[nH]c1=O`, in assay [4], the IC50 (viability decrease) is 0.0166 µM (active). Further, the Potency was 0.0187 µM (active) in assay [1], 0.0024 µM (active) in assay [3] and 0.003 µM (active) in assay [5].
Taken in the same sequence, the figures for `COc1cc2c(cc1OC)CC(=O)N(CCCN(C)C[C@H]1Cc3cc(OC)c(OC)cc31)CC2` were “inactive”, “inactive”, “inactive” and “inactive”.
For the compound `CC(C)n1c(C=C[C@H](O)C[C@H](O)CC(=O)O)c(-c2ccc(F)cc2)c2ccccc21`, the IC50 (viability decrease) in assay [4] was 1.05 µM (active). For the same compound, the Potency in assay [3] is 11.8 µM (active). Further, in assay [5], the Potency result is “inactive”.
Take `CC(C)Oc1cc(Nc2nc(N[C@@H](C)c3ccc(F)cn3)ncc2Cl)[nH]n1`: the IC50 (viability decrease) in assay [4] was 13.2 µM (active). For the same compound, in assay [3], the Potency is 4.69 µM (active) and 8.2 µM (active). In addition, the Potency result in assay [5] is “inactive”.
On to `CC1=C[C@@H]2[C@@H]([C@@H](O)C[C@@]3(C)[C@H]2C[C@@H](C)[C@]3(O)C(=O)CO)[C@@]2(C)Cc3cnn(-c4ccccc4)c3C=C12`, for which the IC50 (viability decrease) in assay [4] is 20.9 µM (active). Besides, the Potency in assay [3] was 16.4 µM (active).
For `C[C@@H](O[C@H]1OCCN(Cc2n[nH]c(=O)[nH]2)[C@@H]1c1ccc(F)cc1)c1cc(C(F)(F)F)cc(C(F)(F)F)c1`, in assay [4], the IC50 (viability decrease) was 16.6 µM (active). Besides, the Potency in assay [3] was 20.9 µM (active).
Consider `O=C(Nc1ccc(OC(F)(F)F)cc1)c1sccc1NCc1ccnc2ccccc12`, for which the IC50 (viability decrease) in assay [4] was 20.9 µM (active). The Potency result in assay [3] and in assay [5] was “inactive” in each case.
With `CCC(=O)N1CCN(c2ccc(-n3c(=O)ccc4cnc5ccc(-c6cnc7ccccc7c6)cc5c43)cc2C(F)(F)F)CC1`, the Potency was 0.075 µM (active) in assay [2]; 41.8 nM (active) and 133 nM (active) in assay [3].
For `CN(C)CCN(C)C(=O)c1ccc(NC(=O)Nc2ccc(-c3nc(N4CCOCC4)c4ccn(CC(F)(F)F)c4n3)cc2)cc1`, in assay [4], the IC50 (viability decrease) is 0.0418 µM (active). The Potency in assay [1] is 14.8 µM (active); in assay [5], 3.32 µM (active). For the same compound, the Potency result in assay [3] was “inactive”.
Take `CCC=CC[C@H]1C(=O)CC[C@@H]1CC(=O)OC`: the IC50 (viability decrease) entry in assay [4] is “inactive”. Also, the Potency entry in assay [3] and in assay [5] was “inactive” throughout.
`CCNC(=O)c1noc(-c2cc(C(C)C)c(O)cc2O)c1-c1ccc(CN2CCOCC2)cc1`: in assay [4], the IC50 (viability decrease) was 0.0037 µM (active). Also, in assay [3], the Potency is 0.0731 µM (active).
Consider `COc1c(C)cnc(Cn2cnc3c(Cl)nc(N)nc32)c1C`, for which the IC50 (viability decrease) in assay [4] is 0.0935 µM (active). Further, the Potency in assay [1] was 0.0332 µM (active). Also, in assay [5], the Potency entry was “inactive”.
